Test results published in PubChem BioAssay (EPA / NIEHS).
Values joined by “and” are separate entries in the source; they are usually repeats but may differ in a detail not shown here. Identical values can stand only once. Records with an inconclusive call do not appear. Active and inactive are the calls of the source. The calls were made as follows, unless noted: active = hit-call score of the fitted dose curve at least 0.9, where 1 is the maximum; inconclusive = response in the unintended direction; inactive = score below 0.9.

What was measured:
[1] = molecular target: Nucleoli Translocation, AR (gene 367) (UniProt P10275); assay: UPITT_HCI_U2OS_AR_TIF2_Nucleoli_Antagonist: University of Pittsburgh U2OS Androgen Receptor-Transcriptional Intermediary Factor 2 (AR-TIF2) Antagonism High Content Imaging Assay for Nucleoli Translocation (AID 2283997)
Outline: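 U2OS cells expressing RFP-tagged human AR and GFP-tagged TIF2 were imaged by high-content fluorescence microscopy for red AR signal in the nucleolar region. Compounds were screened at 20 uM final (0.2% DMSO), with activity fitted relative to DHT as baseline.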

[2] = molecular target: Nucleoli Translocation, AR (gene 367) (UniProt P10275); assay: UPITT_HCI_U2OS_AR_TIF2_Nucleoli_Agonist: University of Pittsburgh U2OS Androgen Receptor-Transcriptional Intermediary Factor 2 (AR-TIF2) Agonism High Content Imaging Assay for Nucleoli Translocation (AID 2283998)
Outline: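 RFP-AR / GFP-TIF2 cells; cpds diluted in serum-free medium; single-point screen 20 uM final (0.2% DMSO), actives confirmed in triplicate; conc-response 0.195–50 uM final (0.5% DMSO). Readout: nucleolar red fluorescence, positive direction vs DMSO.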

[3] = molecular target: Ratio of Nucleoli Translocation and Cytoplasm, AR (gene 367) (UniProt P10275); assay: UPITT_HCI_U2OS_AR_TIF2_Nucleoli_Cytoplasm_Ratio_Antagonist: University of Pittsburgh U2OS Androgen Receptor-Transcriptional Intermediary Factor 2 (AR-TIF2) Antagonism High Content Imaging Assay for Ratio of Nucleoli Translocation and Cytoplasm (AID 2283999);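 also: antagonists lower the DHT-driven ratio of nucleolar to cytoplasmic red signal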
Outline: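 U2OS cells co-expressing RFP-tagged human AR and GFP-tagged TIF2, antagonist mode with DHT as baseline. Nucleolar-to-cytoplasmic red fluorescence ratio imaged by high-content microscopy; final compound 20 uM (0.2% DMSO) primary, 0.195–50 uM (0.5% DMSO) concentration-response.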

[4] = molecular target: Ratio of Nucleoli Translocation and Cytoplasm, AR (gene 367) (UniProt P10275); assay: UPITT_HCI_U2OS_AR_TIF2_Nucleoli_Cytoplasm_Ratio_Agonist: University of Pittsburgh U2OS Androgen Receptor-Transcriptional Intermediary Factor 2 (AR-TIF2) Agonism High Content Imaging Assay for Ratio of Nucleoli Translocation and Cytoplasm (AID 2284000);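 also: hits raise the red nucleolar to cytoplasm ratio above vehicle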
Outline: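 U2OS cells expressing RFP-tagged human AR and GFP-tagged TIF2 were imaged by high-content fluorescence microscopy. The endpoint is the ratio of nucleolar to cytoplasmic red fluorescence, fitted for gain of signal relative to DMSO. Concentration-response spanned 0.195 to 50 uM final (0.5% DMSO).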

[5] = CCTE_Simmons_MITO_basal_resp_rate: CCTE's HepG2 Seahorse XF Respirometric Screening Assay at Basal Respiratory State, Simmons Lab (AID 2284001; active = hit-call score of the fitted dose curve at least 0.9, where 1 is the maximum; inactive = score below 0.9); settings: actives raise or lower the signal
Outline: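 HepG2 cells were given test chemicals at 7 concentrations, 125 nM to 100 uM final, and oxygen consumption rate was read every 6 min (3 min mix, 3 min measure) over 72 min. Basal-phase OCR was fitted bidirectionally against DMSO.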

DIO1 (gene 1733) = assay: CCTE_GLTED_hDIO1: CCTE's human Deiodinase 1 (DIO1) Inhibition Assay, Great Lakes Toxicology and Ecology Division (GLTED) Lab (AID 2283987);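 also: isolated human DIO1 enzyme in a cell-free setup rather than cells; enzyme activity read as free iodide liberated from substrate via Sandell-Kolthoff colorimetry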
Outline: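 Steps: human DIO1 enzyme plus test chemical, 3 h incubation; free iodide then quantified in a second Sandell-Kolthoff step by absorbance. DMSO served as negative control and baseline.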

[6] = CCTE_Harrill_HTTr_Apoptosis_DMEM_24hr: (Pilot) CCTE's 24-hour Apoptosis Assessment for the High-Throughput Transcriptomics (HTTr) Platform, in MCF-7 cells cultured in DMEM + 10% fetal bovine serum, Harrill Lab (AID 2283983; active = hit-call score of the fitted dose curve at least 0.9, where 1 is the maximum; inactive = score below 0.9)
Outline: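 MCF-7 cells in DMEM + 10% FBS, eight-point dilution series, 24 h exposure. Caspase-3/7 activation imaged by high-content imaging with CellEvent Caspase 3/7 Green. Bidirectional curve fitting against DMSO baseline.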

[7] = CCTE_Harrill_HTTr_Apoptosis_PRF_DMEM_6hr: (Pilot) CCTE's 6-hour Apoptosis Assessment for the High-Throughput Transcriptomics (HTTr) Platform, in MCF-7 cells cultured phenol red-free DMEM + 10% charcoal-stripped fetal bovine serum, Harrill Lab (AID 2283984; active = hit-call score of the fitted dose curve at least 0.9, where 1 is the maximum; inactive = score below 0.9)
Outline: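 MCF-7 cells in phenol red-free DMEM + 10% charcoal-stripped FBS, eight-point dilution series, 6 h exposure. Caspase-3/7 activation imaged by high-content imaging with CellEvent Caspase 3/7 Green; bidirectional fit versus DMSO baseline.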

[8] = CCTE_Harrill_HTTr_Apoptosis_PRF_DMEM_12hr: (Pilot) CCTE's 12-hour Apoptosis Assessment for the High-Throughput Transcriptomics (HTTr) Platform, in MCF-7 cells cultured in phenol red-free DMEM + 10% charcoal-stripped fetal bovine serum, Harrill Lab (AID 2283985; active = hit-call score of the fitted dose curve at least 0.9, where 1 is the maximum; inactive = score below 0.9)
From the text: This is a cell-based assay that evaluates apoptosis using high content imaging to evaluate activation of caspase-3/7 using the CellEvent Caspase 3/7 Green detection reagent in 384-well format.One of seven assay components measured from the CCTE_Harrill_HTTr_Apoptosis assay. This was part of a pilot experiment. This is a cell-based assay that evaluates apoptosis in MCF-7 cells cultured in phenol red-free DMEM + 10% charcoal-stripped fetal bovine serum. High content imaging is used to evaluate activation of caspase-3/7 using the CellEvent Caspase 3/7 Green detection reagent. Measurements are taken at 12 hours after chemical dosing in 384-well format.The assay component endpoint CCTE_Harrill_HTTr_Apoptosis_PRF_DMEM_12hr was analyzed with bidirectional fitting relation to DMSO as the negative control and baseline of activity. Using a type of viability reporter, gain-of-signal activity can be used to evaluate activation of caspase-3/7 using the CellEvent Caspase 3/7 Green detection reagent to understand changes in apoptosis. To generalize the intended target to other relatable targets, this assay endpoint is annotated to cell cycle, where the subfamily is apoptosis.
Chemicals were tested in MCF7 cells in an eight point dilution series with a twelve hour exposure duration.

[9] = CCTE_Harrill_HTTr_Apoptosis_PRF_DMEM_24hr: (Pilot) CCTE's 24-hour Apoptosis Assessment for the High-Throughput Transcriptomics (HTTr) Platform, in MCF-7 cells cultured in phenol red-free DMEM + 10% charcoal-stripped fetal bovine serum, Harrill Lab (AID 2283986; active = hit-call score of the fitted dose curve at least 0.9, where 1 is the maximum; inactive = score below 0.9)
Outline: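 MCF-7 cells in phenol red-free DMEM with 10% charcoal-stripped FBS, exposed 24 h across an eight-point dilution series. Caspase-3/7 activation imaged with CellEvent Green by high content imaging; bidirectional fitting against DMSO.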

Sequence of Ratio of Nucleoli Translocation and Cytoplasm, AR (gene 367) (P10275 whole entry, looked up): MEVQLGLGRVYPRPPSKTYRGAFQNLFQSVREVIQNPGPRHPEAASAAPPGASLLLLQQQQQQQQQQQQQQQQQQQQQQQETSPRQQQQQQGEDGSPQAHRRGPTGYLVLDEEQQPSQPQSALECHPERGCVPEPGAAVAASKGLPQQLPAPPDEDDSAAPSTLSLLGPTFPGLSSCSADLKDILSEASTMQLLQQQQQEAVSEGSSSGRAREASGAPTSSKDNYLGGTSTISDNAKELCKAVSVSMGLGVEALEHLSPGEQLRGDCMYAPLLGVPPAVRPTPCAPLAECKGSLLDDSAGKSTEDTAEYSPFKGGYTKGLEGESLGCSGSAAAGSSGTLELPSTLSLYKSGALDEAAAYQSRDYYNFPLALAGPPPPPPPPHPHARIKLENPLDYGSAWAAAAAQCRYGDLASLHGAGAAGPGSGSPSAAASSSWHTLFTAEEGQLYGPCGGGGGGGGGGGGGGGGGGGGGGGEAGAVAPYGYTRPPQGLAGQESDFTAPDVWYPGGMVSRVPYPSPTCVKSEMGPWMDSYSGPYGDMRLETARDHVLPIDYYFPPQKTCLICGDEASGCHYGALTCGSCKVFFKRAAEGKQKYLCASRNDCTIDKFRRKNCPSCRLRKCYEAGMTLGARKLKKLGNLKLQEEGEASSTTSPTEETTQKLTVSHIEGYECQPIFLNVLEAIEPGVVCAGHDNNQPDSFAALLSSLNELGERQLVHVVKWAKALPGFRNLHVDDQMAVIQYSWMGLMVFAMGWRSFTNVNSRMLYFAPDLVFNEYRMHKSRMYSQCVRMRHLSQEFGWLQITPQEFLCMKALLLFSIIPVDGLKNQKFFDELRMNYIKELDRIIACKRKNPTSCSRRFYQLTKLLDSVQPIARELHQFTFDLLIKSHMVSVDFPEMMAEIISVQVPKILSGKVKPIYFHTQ
Sequence of Nucleoli Translocation, AR (gene 367) (P10275 whole entry, looked up): as above

Compound: C[C@H]1O[C@@H](O[C@H]2[C@@H](O)C[C@H](O[C@H]3[C@@H](O)C[C@H](O[C@H]4CC[C@@]5(C)[C@H](CC[C@@H]6[C@@H]5CC[C@]5(C)[C@@H](C7=CC(=O)OC7)CC[C@]65O)C4)O[C@@H]3C)O[C@@H]2C)C[C@H](O)[C@@H]1O
- AC50 [1]: 8.23 µM (active) and 5.95 µM (active)
- outcome [2]: inactive
- outcome [3]: inactive
- outcome [4]: inactive

Compound: C=CCc1ccc(OC)cc1
- outcome [1]: inactive
- outcome [3]: inactive
- outcome [4]: inactive

Compound: O=[N+]([O-])c1ccc(O)c([N+](=O)[O-])c1
- outcome [1]: inactive
- outcome [3]: inactive
- outcome [4]: inactive
- AC50 [5]: 13 µM (active) and 10.3 µM (active)

Compound: O=C1C(Cl)=C(Cl)C(=O)c2ccccc21
- AC50 (DIO1 (gene 1733)): 20 µM (active)

Compound: COP(=O)(OC)O/C(=C\Cl)c1cc(Cl)c(Cl)cc1Cl
- AC50 (DIO1 (gene 1733)): 48.7 µM (active)
- AC50 [1]: 50 µM (active)
- outcome [2]: inactive
- outcome [3]: inactive
- AC50 [4]: 50 µM (active)

Compound: CCCCCCCCc1ccc(O)cc1
- AC50 (DIO1 (gene 1733)): 57.1 µM (active)
- outcome [3]: inactive
- AC50 [5]: 50 µM (active)

Compound: O=c1[nH]c(=O)[nH]c(=O)[nH]1
- outcome [1]: inactive
- outcome [2]: inactive
- outcome [3]: inactive

Compound: O=C(O)C(F)(F)C(F)(F)C(F)(F)C(F)(F)C(F)(F)C(F)(F)C(F)(F)C(F)(F)C(F)(F)C(F)(F)F
- AC50 (DIO1 (gene 1733)): 157 µM (active) and 18 µM (active)
- outcome [5]: inactive

Compound: CCC1(c2ccc(N)cc2)CCC(=O)NC1=O (stereo not given)
- outcome [1]: inactive
- outcome [3]: inactive

Compound: COP(=S)(OC)Oc1cc(Cl)c(Cl)cc1Cl
- outcome [1]: inactive
- outcome [2]: inactive
- outcome [3]: inactive
- outcome [4]: inactive

Compound: CCOP(=S)(OCC)Oc1nc(Cl)c(Cl)cc1Cl
- AC50 [1]: 50 µM (active)
- outcome [2]: inactive
- outcome [3]: inactive
- outcome [4]: inactive
- outcome [5]: inactive

Compound: C[C@@H]1C[C@@H]([C@H](O)CC2CC(=O)NC(=O)C2)C(=O)[C@@H](C)C1
- outcome [6]: inactive
- outcome [7]: inactive
- outcome [8]: inactive
- outcome [9]: inactive

Compound: CC12CC1(C)C(=O)N(c1cc(Cl)cc(Cl)c1)C2=O (stereo not given)
- AC50 [1]: 0.134 µM (active)
- outcome [2]: inactive
- outcome [3]: inactive
- outcome [4]: inactive

Compound: c1cc[c]([Hg][c]2ccccc2)cc1
- AC50 [1]: 70.3 µM (active)
- outcome [2]: inactive
- AC50 [3]: 85.1 µM (active)
- outcome [4]: inactive

Compound: O=C(Nc1ccc2[nH]ccc2c1)c1cc2cc(F)ccc2n1Cc1cccc(F)c1
- outcome [5]: inactive

Compound: CC(C)CCCCCCOC(=O)c1ccccc1C(=O)OCCCCCCC(C)C
- outcome [1]: inactive
- outcome [4]: inactive

Compound: CCSC(C)CC1CC(=O)C(C(CC)=NOC/C=C/Cl)=C(O)C1 (stereo not given)
- outcome [1]: inactive
- outcome [2]: inactive
- outcome [3]: inactive
- outcome [4]: inactive

Compound: C[C@]12CCC(=O)C[C@@H]1CC[C@@H]1[C@@H]2CC[C@]2(C)[C@@H](O)CC[C@@H]12
- outcome [5]: inactive

Compound: CC(C)(C)CC(C)(C)c1ccc(O)cc1
- AC50 (DIO1 (gene 1733)): 90.7 µM (active)
- outcome [3]: inactive
- AC50 [5]: 27.6 µM (active)

Compound: Cl/C=C\C[N+]12CN3CN(CN(C3)C1)C2
- AC50 [1]: 50 µM (active)
- outcome [2]: inactive
- AC50 [3]: 50 µM (active)
- outcome [4]: inactive

Compound: CC(C)(c1ccc(OCC2CO2)cc1)c1ccc(OCC2CO2)cc1 (stereo not given)
- AC50 (DIO1 (gene 1733)): 1.37 µM (active)
- AC50 [1]: 50 µM (active)
- outcome [2]: inactive
- AC50 [3]: 38.1 µM (active)
- outcome [4]: inactive

Compound: CCC(C)(C)c1ccc(O)c(C(C)(C)CC)c1
- AC50 (DIO1 (gene 1733)): 46.1 µM (active)
- AC50 [5]: 38 µM (active)

Compound: CC(=O)[O][Hg][c]1ccccc1
- AC50 [1]: 0.29 µM (active)
- outcome [2]: inactive
- AC50 [3]: 0.424 µM (active)
- outcome [4]: inactive
- AC50 [5]: 13.1 µM (active)

Compound: COc1cc(-c2ccc(N)c(OC)c2)ccc1N
- outcome [5]: inactive

Compound: CC(C)(c1ccccc1)c1ccc(O)c(C(C)(C)c2ccccc2)c1
- outcome [5]: inactive

Compound: COP(=S)(OC)Oc1ccc(Sc2ccc(OP(=S)(OC)OC)cc2)cc1
- AC50 (DIO1 (gene 1733)): 1.19 µM (active)
- outcome [1]: inactive
- outcome [2]: inactive
- outcome [3]: inactive
- outcome [4]: inactive

Compound: C=CC(=O)OCCCCCC(C)C
- AC50 (DIO1 (gene 1733)): 30.8 µM (active)
- outcome [1]: inactive
- outcome [2]: inactive
- outcome [3]: inactive

Compound: O=C1C2(Cl)C3(Cl)C4(Cl)C(Cl)(Cl)C5(Cl)C3(Cl)C1(Cl)C5(Cl)C24Cl (stereo not given)
- AC50 [1]: 13.3 µM (active)
- AC50 [2]: 12.7 µM (active)
- AC50 [3]: 13.7 µM (active)
- AC50 [4]: 13.1 µM (active)
- AC50 [5]: 54 µM (active)

Compound: CC(C)c1cccc(C(C)C)c1O
- outcome [1]: inactive
- outcome [2]: inactive
- outcome [3]: inactive
- outcome [4]: inactive

Compound: CCC(=O)C(CC(C)N(C)C)(c1ccccc1)c1ccccc1 (stereo not given)
- outcome [1]: inactive
- outcome [2]: inactive
- outcome [3]: inactive
- outcome [4]: inactive

Compound: Clc1ccc(COC(Cn2ccnc2)c2ccc(Cl)cc2Cl)cc1 (stereo not given)
- AC50 [1]: 10.1 µM (active)
- AC50 [2]: 50 µM (active)
- outcome [3]: inactive
- AC50 [4]: 74.4 µM (active)

Compound: CN(CCCC(=O)c1cccnc1)N=O
- outcome [1]: inactive
- outcome [2]: inactive
- outcome [3]: inactive
- outcome [4]: inactive

Compound: C[C@H]1CCCC(=O)CCC/C=C/c2cc(O)cc(O)c2C(=O)O1
- AC50 [1]: 6.39 µM (active)
- AC50 [2]: 80.6 µM (active)
- AC50 [4]: 84.8 µM (active)
